JMJD2A Tudor inh = JMJD2A Tudor domain (human) inhibition; 390,000 compounds, 4.4% hits; AlphaScreen JMJD2A-Tudor / H3K4me3 peptide binding; O75164; Potency, µM (doses to about 114 µM), for the others: at the top dose activity change, negative = inhibition, hits mostly inhibitors; further: on the % scale 0 is the no-effect control and ±100 the full control effect; nearly all actives have a fitted effect of over 50% in size
G9a block = blocks human histone lysine methyltransferase G9a; Q96KQ7; 350,000 compounds, 8.8% hits; Potency, µM (titrated, usually from 102 µM), inactives show at the top dose activity, negative = inhibition, hits mostly inhibitors; G9a H3K9 monomethylation, AlphaScreen, 2 h; further: on the % scale 0 is the no-effect control and ±100 the full control effect; nearly all actives have a fitted effect of over 75% in size
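AlphaScreen detection with an anti-monomethyl H3K9 antibody quantified product after a 2 h room-temperature reaction containing 500 nM biotinylated H3K9 peptide, 20 µM SAM and 20 nM enzyme, which had been preincubated 15 min with compound.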
BAZ2B inh = inhibitors of human BAZ2B bromodomain; Q9UIF8; AlphaScreen BAZ2B-H3K14Ac peptide displacement; Potency, µM (series often up to 114 µM), without a hit: top-dose activity change, negative = inhibition, most hits filed as inhibitors; 360,000 compounds, 4.4% hits; further: on the % scale 0 is the no-effect control and ±100 the full control effect; nearly all actives have a fitted effect of over 60% in size
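Complex of BAZ2B and biotin-H3K14Ac (50 nM apiece) forms over 30 min at RT, then faces library compounds up to 110 uM for another 30 min; AlphaScreen beads added, 20 min dark incubation, luminescence read.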
PLK1 PBD block = inhibitors of human PLK1 polo-box domain binding. 360,000 compounds, 2.8% hits. Plk1 PBD binding of FITC phosphopeptide, fluorescence polarization. Potency, µM, for inactives: max response, negative = inhibition, actives largely listed as inhibitors. P53350; further: series mostly up to about 57 µM; on the % scale 0 is the no-effect control and ±100 the full control effect; nearly all actives have a fitted effect of over 65% in size
Sfp inh = Sfp phosphopantetheinyl transferase inhibition. Biochemical Sfp PPTase activity, qHTS. Q9F4F7. Potency, µM, inactives show largest response in the series, negative = inhibition, most hits filed as inhibitors. AID 1490. 310,000 compounds, 3.5% hits;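 further: the enzyme is Sfp with the accession as filed and its product quenches rhodamine fluorescence; 0% = enzyme reaction without inhibitor and -100% = no enzyme wells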
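Compounds were incubated with enzyme (final 15 nM) for 15 min at room temperature before substrate addition started the reaction. Fluorescence at 525 nm excitation, 598 nm emission was recorded immediately and after 30 minutes.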
HP1b chromo inh = HP1-beta chromodomain-methylated histone interaction inhibition | 390,000 compounds, 0.56% hits | AID 540317 | AlphaScreen HP1-beta / biotin-H3K9me3 peptide binding | Potency, µM (doses to about 114 µM), without a hit: top-dose activity change, negative = inhibition, usual class: inhibitors; further: nearly all actives have a fitted effect of over 70% in size
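Compound inhibition of the preformed complex between 50 nM HP1-beta and 50 nM biotinylated H3K9me3 peptide was read by AlphaScreen. Buffer was PBS pH 7.4 with 0.01% Tween-20. Incubations ran 30 min at room temperature, with 10 ug/mL donor/acceptor beads.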
* = called active by the depositor; ? = inconclusive; nt = no result shown; [ ] = dose if it differs, or a comment. An excerpt weighted towards active compounds, which were near 12% of everything screened. The call rests on the fitted dose curve; in most records, active means well fitted curve in the direction sought with a large enough effect; inconclusive means small, poorly fitted or top-dose-only effect, or another doubt; inactive means no such curve, though single readings can be large; an effect the other way counts as inactive or inconclusive. Potency means the concentration at half of the fitted maximal effect.

SMILES	JMJD2A Tudor inh	G9a block	BAZ2B inh	PLK1 PBD block	Sfp inh	HP1b chromo inh
Cc1c(C(=O)NCCCN2CCOCC2)sc2nc(-c3ccc(F)cc3)cn12	-13%	7%[59 µM]	0%	3%	0%	15%
Cc1ccnc(SCc2ccc(C(=O)O)cc2)n1	?	nt	-4%	12µM*	7%	32%
Oc1ccc(/C=N/Nc2ccc(C(F)(F)F)cn2)c(O)c1	nt	15%	28µM*	nt	16%	nt
NS(=O)(=O)c1ccc(NC(=S)NCc2ccccc2)cc1	-22%	11µM*	0%	12µM*	56µM*	?
COc1ccccc1-c1nnc(NC(=O)CCS(=O)(=O)c2ccc(F)cc2)o1	nt	nt	nt	-7%	nt	nt
CC(NC(=O)COC(=O)C1(C)CC1(Cl)Cl)c1ccccc1 (stereo not given)	8%	11%[12.7 µM]	-4%	4%	nt	44%
COC(=O)C/C=C\[C@@H](C)[C@@H](/C=N\O[C@@H](C)CN1CCCCc2nc(C)c(C)cc21)OC	nt	nt	nt	nt	8%	nt
COc1ccccc1CNC(=O)C(Cc1ccccc1)NS(=O)(=O)c1ccc2c(c1)CCN2C(C)=O (stereo not given)	-5%	0%[59 µM]	nt	nt	nt	28%
O=S(=O)(c1cccc(-c2n[nH]c(=S)n2-c2ccccc2Cl)c1)N1CCOCC1	22µM*	nt	nt	-23%	nt	23%
CCOc1cccc(C(=O)Nc2ccc(-c3nc4cc(C)cc(C)c4o3)cc2)c1	-13%	-13%[59 µM]	2%	nt	nt	17%
COc1ccc(O)c(/C=N/N2CCCCC2)c1	50µM*	50µM*	50µM*	-19%	8%	4%
COc1ccccc1Oc1ccc(NC(=O)c2ccc(Cl)cc2)cc1	-27%	-6%	-17%	30µM*	8%	19%
C[C@@H]1C[C@H](OC(=O)[C@@H](O)c2ccccc2)CC(C)(C)N1C	nt	9%[21.5 µM]	nt	nt	26%	nt
O=C(Nc1cccc(C(F)(F)F)c1)Nc1cc(Cl)ccc1C(=O)O	nt	nt	nt	nt	10%	nt
COc1ccc(CN2CCNC(=O)C2CC(=O)N(C)CC2CCOCC2)cc1C (stereo not given)	-17%	79µM*	-23%	-1%	14%	29%
O=C(Sc1n[nH]c(=O)[nH]c1=O)c1ccccc1	7.1µM*	nt	nt	5.3µM*	nt	?
C/C(=N/NS(=O)(=O)c1ccccc1)c1c[nH]c2ccccc12	-17%	22µM*	-26%	-13%	-9%	43%
Cc1ccc(N(C(=O)COc2ccccc2C)S(=O)(=O)c2ccc(Cl)cc2)cc1	4%	8%[59 µM]	3%	nt	nt	39%
COCCCN(C(=O)CSc1nc2ccccc2c(=O)n1C)c1c(N)n(Cc2ccccc2)c(=O)[nH]c1=O	-8%	nt	nt	-6%	nt	50%
COc1ccc(NS(=O)(=O)c2ccc3c(c2)[C@H]2C=CC[C@H]2[C@@H](c2ccc(C(=O)O)cc2)N3)cc1	45µM*	25µM*	40µM*	21µM*	-28%	35µM*
COc1ccc(Br)cc1/C=N/NC(=O)C[n+]1ccccc1	-9%	-13%	-15%	-4%	5%	34%
O=C(C1=C(O)C(=O)N(c2ncccn2)C1c1cccc(Cl)c1)c1ccco1 (stereo not given)	-27%	18µM*	?	-10%	56µM*	28%
Cc1c(Cl)cccc1NS(=O)(=O)c1ccc2c(c1)C1C=CCC1C(c1ccc(C(=O)O)cc1)N2 (stereo not given)	56µM*	2.8µM*	45µM*	11µM*	?	50µM*
CNC(=O)c1cc2c(cn1)[nH]c1ccccc12	-17%	29%[12.7 µM]	nt	0%	28%	53%
COC(=O)C1=C(C)N(CCc2ccccc2)C(=O)C1	-6%	?	12%	-5%	6%	32%
Cc1ccc(S(=O)(=O)NCC(c2ccc(N(C)C)cc2)N2CCOCC2)cc1 (stereo not given)	?	?	-35%	nt	nt	-23%
